Source: PubChem
The full list was thinned out, with hits kept by preference.
ST2 IL33 inh: inhibitors of human ST2 (IL1RL1) binding to IL-33, primary screen, biochemical, AlphaLISA. Interleukin-1 receptor-like 1 (Homo sapiens), Q01638. AlphaLISA ST2-Fc/biotin-IL-33 interaction, 1 h. inhibition, % for hits at 17 µM. 2.3% of 78,000 active; in the data active = inhibition above about 30%
Target sequence (Q01638 whole entry, looked up): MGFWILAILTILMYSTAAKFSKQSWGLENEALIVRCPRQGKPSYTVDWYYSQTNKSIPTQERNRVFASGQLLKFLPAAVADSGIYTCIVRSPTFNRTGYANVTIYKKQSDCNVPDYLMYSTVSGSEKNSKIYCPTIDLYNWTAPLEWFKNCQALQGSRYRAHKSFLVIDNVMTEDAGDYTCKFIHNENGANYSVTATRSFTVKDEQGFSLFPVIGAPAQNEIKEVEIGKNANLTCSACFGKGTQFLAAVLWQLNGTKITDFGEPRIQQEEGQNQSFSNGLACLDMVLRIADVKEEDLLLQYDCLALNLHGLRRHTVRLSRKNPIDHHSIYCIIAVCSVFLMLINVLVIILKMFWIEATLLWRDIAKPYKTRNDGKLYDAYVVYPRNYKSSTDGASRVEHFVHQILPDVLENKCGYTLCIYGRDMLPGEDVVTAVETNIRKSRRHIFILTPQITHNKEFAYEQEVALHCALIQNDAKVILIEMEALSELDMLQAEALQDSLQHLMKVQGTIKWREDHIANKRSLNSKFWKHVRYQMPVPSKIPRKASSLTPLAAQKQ
* hit, by the source's call; i = inactive; ! = a repeat was not active.

SMILES	ST2 IL33 inh
CN(C)c1oc(COc2ccc(Cl)cc2Cl)nc1S(=O)(=O)c1ccccc1	36%*
NC1=C(N2CCCCC2)C(=O)c2ccccc2C1=O	71%*
COCc1cc(C)nc2sc(C(=O)c3ccccc3)c(NC(=O)c3ccccc3)c12	i
O=C(Nc1nccs1)c1ccc2snnc2c1	i
CCC(=O)c1ccccc1NC(=O)c1ccccc1Br	i
Cc1onc(-c2ccccc2Cl)c1C(=O)N(c1ccc(C(C)C)cc1)C1C=CS(=O)(=O)C1 (stereo not given)	i
Cc1c(C(c2ccco2)c2c(C)n(C)n(-c3ccccc3)c2=O)c(=O)n(-c2ccccc2)n1C	i
Cc1cccn2c(CC(=O)N3CCCC4(CNC(=O)O4)C3)cnc12 (stereo not given)	i
CCOc1cc(/C=C(\C#N)c2nn(-c3ccccc3)c(N)c2C#N)cc(Br)c1OC	31%*
CC(C)c1nnc2sc(CCc3cccnc3)nn12	i
Cc1c(O)cccc1C(=O)NCc1cccnc1N(C)C1CCCCC1	i
CC1=C(C(=O)Nc2ccccn2)C(c2ccc(C)cc2)C2=C(CCCC2=O)N1 (stereo not given)	i
OCC1(O)CCCN(c2cc(C(F)(F)F)nc(N3CCCC3)n2)CC1 (stereo not given)	i
CC(=O)N1c2ccccc2N=C(c2ccccc2)CC1c1ccccc1 (stereo not given)	i
O=C(CCN1CCCCC1)c1ccc(O)cc1	i
COc1ccccc1/C=C1\C(=O)N(c2ccc(Cl)cc2Cl)N=C1C	i
O=C(O)CCCNS(=O)(=O)c1ccc2c(c1)OCCO2	i
CN(CCCc1cnn(C)c1)c1nc(-c2cccnc2)nc2c1cnn2C	30%*
CCC1=NN(C(=O)c2cccnc2)C(O)(c2ccc(Br)cc2)C1 (stereo not given)	i
CC(C)NC(=O)N1CCC[C@@H](O)[C@H](NC(=O)c2ccc(OCc3ccccc3)cc2)C1	i
CC(C)CSc1nnc2c(n1)[nH]c1ccccc12	32%*
CCN(Cc1noc(C2CC2)n1)C(=O)c1ncoc1C1CC1	i
CC(NCc1cn(CCC(N)=O)c2ccccc12)c1nc2c(s1)CCCC2 (stereo not given)	i
CC1(C)Cc2nc3sc4c(c3cc2CO1)N=CN1CCCN=C41	i
Cc1nc2ccccc2c2c1C(=O)N(c1ccc(C(N)=O)cc1)C2=O	i
SMILES	ST2 IL33 inh
CCCn1cnnc1CNC1CSCCSC1	i
COc1ccc(C=Nc2sc3c(c2C#N)CCCC3)cc1[N+](=O)[O-]	i
CCOc1ccc(C(=O)Nc2cc(-c3nc4ncccc4o3)ccc2C)cc1	i
Cc1csc(=Nc2ccccc2)n1CC(O)c1ccc([N+](=O)[O-])cc1 (stereo not given)	39%*
Cc1ccc(-c2csc(Nc3ccc(F)cc3)n2)cc1	i
O=C(NC1CCCCC1)N1Cc2[nH]cnc2C[C@H]1c1nc(-c2ccc3ccccc3c2)no1	i
Cn1c(=O)c(C(=O)NS(=O)(=O)c2ccccc2Cl)cn1-c1ccccc1	i
N.N.[Cl-].[Cl-].[Pt+4]	77%*
O=C(COc1ccc(Br)cc1)Nc1ccc(-c2nc3ncccc3o2)cc1	33%*
CC(C)(C)CC(NC(=O)c1ccc(-n2cnnc2)cc1)c1cccnc1 (stereo not given)	i
CNC(=O)N1C(=O)C(=O)c2ccccc21	i
COc1ccc(S(=O)(=O)N2CCCC2)cc1	i
Cc1cc(C(F)F)nc(SC2C/C(=N\O)C3OCC2O3)n1 (stereo not given)	i
COc1cccc2c1OC1(C)CC2NC(=O)N1c1cccc(Cl)c1 (stereo not given)	i
COCc1cn(CC2CCN(C(=O)c3ccc4nccnc4c3)CC2)nn1	i
CC1CCN(c2ncnc3ccccc23)CC1	i
N#CSCCCCOc1ccccc1Cl	i
CCn1c(-c2ccc(S(=O)(=O)N3CCCCC3)cc2)csc1=Nc1ccccc1OC	61%*
O=C(CCc1ccccc1)N1N=C(C(F)(F)F)CC1(O)c1ccc(F)cc1 (stereo not given)	i
Cc1ccccc1CN1CCN(CC(=O)Nc2ccc(F)cc2)S1(=O)=O	i
COc1ccc(CCC(=O)NCCc2cccc(Cl)c2)cc1	i
N#CC1=C(N)N(c2ccccc2[N+](=O)[O-])C2=C(C(=O)CCC2)C1c1cccc([N+](=O)[O-])c1 (stereo not given)	31%*
COc1ccc(CN2CCN(Cc3cc(OC)c(OC)cc3OC)CC2)cc1	i
COCCOc1ccc(C(=O)N[C@@H]2CN(C(=O)NCc3ccccc3)CCC[C@H]2O)cc1	i
Cc1ncc(C(=O)NCC2CCN(Cc3cccnc3)CC2)cn1	i
SMILES	ST2 IL33 inh
Cc1c(C(=O)NCc2ccco2)oc2ccc(S(=O)(=O)N3CCCC(C)C3)cc12 (stereo not given)	i
COc1cccc(N2C(=O)Nc3ccccc3C2(O)C(=O)NC2CCCc3ccccc32)c1 (stereo not given)	i
CN(Cc1ccccc1)C(=O)c1nc2ccccn2c1CN1CC=CCC1	i
CN1CCN(Cc2cc([N+](=O)[O-])ccc2O)CC1	i
CC1=CC(C)(C)Nc2ccc(OC(=O)c3ccc4c(c3)OCO4)cc21	30%*
CCN(c1ccccc1)S(=O)(=O)c1cc(OC)ccc1OC	i
COCCn1c(=O)c2c(nc3n2CCN3c2cc(C)cc(C)c2)n(C)c1=O	i
CCc1ccc(NC(=O)CCS(=O)(=O)c2cc(Br)cc3c2N(C(C)=O)CC3)cc1	i
CC1CCCC(C)N1C(=O)c1ccc(Br)cc1 (stereo not given)	i
CCC(C)NC(=O)c1ccc(Cn2c(=O)c3cc(OC)c(OC)cc3n(CC(=O)NC(C)C)c2=O)cc1 (stereo not given)	i
Cn1c(NCc2cc(Br)ccc2O)nc2ccccc21	i
CCOC(=O)N1CCN(C2CCCN(C3CCN(Cc4ccco4)CC3)C2)CC1 (stereo not given)	i
Cc1ccc(NS(=O)(=O)c2cccc3c(S(=O)(=O)Nc4ccc(C)cc4)cccc23)cc1	i
O=C(c1cc2ccc(Cl)cc2oc1=O)c1cc2ccc(Cl)cc2oc1=O	i
Cc1nc(C(=O)Nc2ccc3c(c2)OCO3)cc2c1[nH]c1ccccc12	30%*
Cc1ccc(N=C2c3cc([N+](=O)[O-])ccc3-c3ncccc32)cc1	i
N#C/C(=C\c1ccco1)c1nc(-c2cc3cc(Br)ccc3oc2=O)cs1	i
CCc1nc(NCCN(CC)CC)c(C#N)c2c1CCCC2	i
COc1ccc(C2=NN(C(=O)CCC(=O)O)C(c3ccc(Cl)cc3)C2)cc1 (stereo not given)	i
CCOC(=O)N1CCN(C(=O)Nc2ccc3nc(C)c(C)nc3c2)CC1	i
Cc1ccc(C(=O)N2CCCN(C(=O)c3ccc(C)cc3)CC2)cc1	i
CCC1=C(C)/C(=C\c2[nH]c(C)c(CC)c2C)N=C1C	78%*
CN(C)CCN1C(=O)C(=O)C(=C(O)c2ccccc2)C1c1cccc(F)c1 (stereo not given)	i
CC(C)C(C(=O)Nc1ccc([N+](=O)[O-])cc1)N1C(=O)c2ccccc2C1=O (stereo not given)	i
Cc1ccc(C(=O)Nc2ccc3c(c2)OCO3)cc1	30%*!
CNC(=O)CN(C1CCCCC1)S(=O)(=O)c1ccccc1	i
O=C(Nc1ccc(F)c(Cl)c1)c1cc(-c2ccc3c(c2)OCO3)on1	i
CN1C[C@@H]2CC[C@H](CC1=O)N2C(=O)c1ccnc(-n2cnnc2)c1	i
O=C(NC1CC1)C1CCN(S(=O)(=O)N2CCCCC2)CC1	i
